Bioassay records deposited in PubChem BioAssay by National Center for Advancing Translational Sciences (NCATS).
This is one part of a sample in which hits are shown more often than they occur.
RE007 growth inh: less growth of the S. pombe RE007 Vpr strain. S. pombe RE007 Vpr strain, BacTiter-Glo ATP luminescence, 24 h. Potency, µM (titrated, usually from 92.2 µM), without a hit: at the highest dose activity change, negative = less growth, actives largely listed as inhibitors. 0.21% of 360,000 active; active = well fitted falling curve with a large enough effect; inconclusive = small, poorly fitted or top-dose-only effect; inactive = no such curve, though single readings can be large or run the other way; note: potency is the fitted concentration of half-maximal effect; % is set by controls: 0 for no effect and ±100 for the full control effect; nearly all actives have a fitted effect of over 50% in size
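Fission yeast RE007 carrying one integrated HIV-1 vpr copy, seeded at OD 0.01 in PMG+AL medium with 23 nL pinned compound. Grown 24 h at 30 degrees; viability read by BacTiter-Glo luminescence after 5 min.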
Giardia FBPA inh: Giardia lamblia aldolase inhibition | purified Giardia FBPA | Potency, µM (series often up to 59.6 µM), without a hit: top-dose activity, negative = inhibition, actives largely listed as inhibitors | 0.71% of 290,000 active | AID 2451; note: potency is the fitted concentration of half-maximal effect; % is set by controls: 0 for no effect and ±100 for the full control effect; nearly all actives have a fitted effect of over 55% in size
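40 nM FBPA preincubated 10 min at RT with compound (up to 57.5 uM final), then substrate plus GAPDH/TPI/NAD/arsenate coupling and diaphorase/resazurin added. Fluorescence read after 20 min at RT, 525/598 nm.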
Shiga inhibitor: blocks Shiga toxin action in Vero cells; Vero cells, Shiga toxin protein synthesis inhibition reporter; inhibition, % at 38.7 µM; 9.2% of 290,000 active; AID 2315; in the data active = inhibition mostly above about 28%, no sharp cut-off; inactive = mostly below about 43%; note: 0% is about no effect
CHX counter: counter-screen for Shiga toxin inhibitors: cycloheximide protein synthesis inhibition; cell reporter, cycloheximide protein synthesis inhibition counterscreen; max response, %; 12% of 300,000 active; in the data active = max response mostly above about 13%, no sharp cut-off; inactive = mostly below about 14%; note: read at 38.3 µM for the half of the compounds with a filed dose; 0% is about no effect
TbPYK inhibitor: T. brucei pyruvate kinase inhibition | TbPYK enzyme, Kinase-Glo Plus ATP luminescence, 45 min | 0.12% of 410,000 active | AID 624173 | Potency, µM (top dose mostly 76.8 µM), for inactives: at the top dose activity, negative = inhibition, actives largely listed as inhibitors; note: potency is the fitted concentration of half-maximal effect; % is set by controls: 0 for no effect and ±100 for the full control effect; nearly all actives have a fitted effect of over 50% in size
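Assay buffer: 50 mM TEA pH 7.2, 100 mM KCl, 10 mM MgCl2, 0.05% BSA, 0.01% Tween-20. Pyruvate kinase from T. brucei plus substrate met compound, then ADP (130 uM final). Luminescence was read post 45 min RT.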
LmPK inhibitor: inhibitors of Leishmania mexicana pyruvate kinase; Q27686; purified LmPK, Kinase-Glo ATP luminescence, 1 h; Potency, µM (titrated, usually from 57.5 µM), without a hit: at the highest dose activity change, negative = inhibition, actives largely listed as inhibitors; 0.37% of 290,000 active; AID 1721; note: potency is the fitted concentration of half-maximal effect; % is set by controls: 0 for no effect and ±100 for the full control effect
Target sequence (Q27686 whole entry, looked up): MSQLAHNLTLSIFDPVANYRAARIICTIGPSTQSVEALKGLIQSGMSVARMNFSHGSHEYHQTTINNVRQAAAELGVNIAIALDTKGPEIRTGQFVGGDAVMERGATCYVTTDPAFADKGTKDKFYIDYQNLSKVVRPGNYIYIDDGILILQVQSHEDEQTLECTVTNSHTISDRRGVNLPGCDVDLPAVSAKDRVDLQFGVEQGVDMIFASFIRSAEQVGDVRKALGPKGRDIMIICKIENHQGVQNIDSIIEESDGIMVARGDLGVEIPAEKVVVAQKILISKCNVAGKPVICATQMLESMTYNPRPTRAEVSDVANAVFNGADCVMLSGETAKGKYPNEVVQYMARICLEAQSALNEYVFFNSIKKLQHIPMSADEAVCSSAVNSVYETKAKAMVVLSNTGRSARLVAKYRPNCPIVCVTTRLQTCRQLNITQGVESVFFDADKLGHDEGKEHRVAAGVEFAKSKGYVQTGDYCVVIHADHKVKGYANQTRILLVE
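ATP generated from ADP (0.1 mM) and PEP (0.5 mM) by 0.1 nM LmPK over 1 h at room temperature (pH 7.2 imidazole buffer) was detected by coupled luciferase luminescence. Values were normalized to uninhibited and no-enzyme wells.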
Numbers without * were called inactive; ? = inconclusive; · = no result shown; + = active, no number; [ ] = remark or other dose. Unless noted, calls come from the whole dose curve; as a rule, active = well fitted curve in the direction sought with a large enough effect; inconclusive = small, poorly fitted or top-dose-only effect, or another doubt; inactive = no such curve, though single readings can be large; an effect the other way counts as inactive or inconclusive.

SMILES	RE007 growth inh	Giardia FBPA inh	Shiga inhibitor	CHX counter	TbPYK inhibitor	LmPK inhibitor
O=[N+]([O-])c1ccc2nc(-c3ccc(Cl)cc3)[nH]c2c1	?	-18%	+	92*	-17%	-4%
Cn1nnc2c(NCc3ccco3)nccc21	9%	-11%	1	-2	-7%	0%
O=C(CSc1nnc(NC(=O)c2ccccc2F)s1)NCC1CCCO1 (stereo not drawn)	-5%	·	19*	17*	-26%	-10%
CCCCOC(=O)c1cccc(NC(=O)CCC(=O)O)c1	21%	5%	8	-2	6%	3%
CC(C)c1nnc(NC(=O)c2nc(SCc3ccc(F)cc3)ncc2Cl)s1	·	·	·	·	1%	·
c1cc2c(cnc3cscc32)s1	-10%	-15%	19	16*	1%	-9%
CN(C)c1ccc(-c2nc(NCCc3cnc[nH]3)c3ccccc3n2)cc1	·	-4%	·	·	·	·
C=CCn1c(C)cc(C(=O)COc2nncc3ccccc23)c1C	0%	-5%	159*	69*	-6%	15%
CCOC(=O)c1sc2nccc(N(C)C)c2c1N=CNOCc1ccccc1	8%	-8%	21	16*	8%	-9%
Clc1ccc(-n2ncc3c(NCc4ccco4)ncnc32)cc1	8%[3.69 µM]	-11%	-10	2	·	-2%
CCOc1ccc(C(=O)N2CCN(Cc3cc(=O)n4nc(-c5ccccc5Cl)sc4n3)CC2)cc1	·	·	·	·	1%	·
CCC1=C(c2ccc(C)cc2)S(=O)(=O)N=C1N1CCC(C(=O)NCc2ccc(N(C)C)cc2)CC1	·	·	·	·	-13%	·
CC(C)=CCC1=C(OCC(=O)O)C(=O)c2ccccc2C1=O	?	1.3µM*	34	5	-9%	9%
COc1ccc(SCC(Cc2ccccc2)N2CCN(CCc3ccccc3)CCC2=O)cc1 (stereo not drawn)	·	-4%	-2	1	·	·
O=C1/C(=C/c2ccccn2)COc2ccccc21	-20%	-5%	78*	27*	-10%	-5%
Cc1cc(/C=N/NC(=O)c2ccccn2)c(C)n1-c1cccc([N+](=O)[O-])c1	-8%	-21%	90*	50*	-1%	-4%
COc1cc(C(=O)Nc2nc3ccccc3[nH]2)ccc1OC(F)F	-10%	?	62*	39*	-3%	-8%
CCOC(=O)Cc1ccc2sc(-c3ccccc3)nc2c1	?	6%	31*	58*	?	16µM*
Cc1cccc(CSc2nnc3[nH]c(=O)cc(-c4ccccc4)n23)c1	·	·	·	·	7%	·
COc1ccc(NC(=O)C(C)(C)Oc2ccc(Cl)cc2)cn1	-14%	·	·	·	-15%	·
COc1ccc(CCNC(=O)c2ccc3c(c2)OCCO3)cc1	14%	0%	84*	35*	2%	1%
Fc1ccc(-c2csc(=Nc3cccc(C(F)(F)F)c3)n2Cc2ccc3c(c2)OCO3)cc1	·	·	·	·	-7%	·
Cc1ccc(OCCOc2cccc(Br)c2)c([N+](=O)[O-])n1	-18%	-1%	96*	40*	-1%	-5%
O=C(CCC1N=C2c3ccccc3N=C(SCc3cccc(F)c3)N2C1=O)NCc1ccc(F)cc1 (stereo not drawn)	·	·	·	·	2%	·
CN(C)c1ccc(-c2ccc3c(=O)c4ccccc4n(C)c3c2)cn1	-17%	-15%	87*	58*	0%	-8%
SMILES	RE007 growth inh	Giardia FBPA inh	Shiga inhibitor	CHX counter	TbPYK inhibitor	LmPK inhibitor
COc1ccc(C(=O)N/N=C/c2ccccc2C(=O)O)cc1OC	4%	-7%	-6	1	4%	0%
C=CCc1cccc2cc(-c3nc4ccc(C)cc4[nH]3)c(=O)oc12	·	·	91*	36*	-4%	·
CCOC(=O)c1c(C)[nH]c2cc(Br)c(OC)cc12	12%	-4%[12.9 µM]	1	18*	0%	0%
O=C(Cn1[nH]c(=O)c2ccccc2c1=O)N1CC=C(c2ccccc2)CC1	0%	-2%	-12	-6	0%	8%
CCCCNC(=O)C(c1ccc(OCC(=O)OC)c(C(=O)OC)c1)N(CCc1ccccn1)C(=O)CCCCCN1C(=O)NC(c2ccc(-c3ccccc3)cc2)C(C(=O)OCc2ccccc2)=C1C (stereo not drawn)	·	-1%	·	·	·	·
CCc1ccc(NC(=O)c2ccc3c(O)c(S(=O)(=O)c4ccccc4)c(=O)[nH]c3c2)cc1	·	·	·	·	-3%	·
CCCC(C)NC(=O)c1ccc(F)cc1 (stereo not drawn)	0%	4%	50*	27*	-2%	-1%
